Laboratory results taken from PubChem BioAssay (EPA / NIEHS).
Activity calls are given as the source filed them. How the source made its calls: active means hit-call score of the fitted dose curve at least 0.9, where 1 is the maximum; inactive means score below 0.9.

Assays:
[1] = read-out: Macrophage colony-stimulating factor (MCSF), CSF1 (gene 1435); experiment: BSK_hDFCGF_MCSF: BioMAP Diversity Plus: hDFCGF Assay for Macrophage colony-stimulating factor (MCSF) Biomarker Activity (AID 2283060); settings: primary human foreskin fibroblasts; actives raise or lower the signal
Summary of the method: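 ELISA read-out of M-CSF in human dermal foreskin fibroblast cultures, 24 h after chemical dosing; gain or loss of signal fitted bidirectionally relative to DMSO baseline.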

[2] = BSK_hDFCGF_SRB: Viability Assessment in the BioMAP Diversity Plus: hDFCGF Assay (AID 2283061); settings: primary human foreskin fibroblasts;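 further: cells exposed to compound for 24 h before the read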
Summary of the method: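 Primary human foreskin fibroblasts; 24 h post-dose; fixed 10% TCA, stained 0.1% SRB, A560 read; total protein as overt cytotoxicity measure; curves fit bidirectionally vs DMSO control.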

[3] = read-out: TIMP metallopeptidase inhibitor 1 (TIMP1), TIMP1 (gene 7076); experiment: BSK_hDFCGF_TIMP1: BioMAP Diversity Plus: hDFCGF Assay for TIMP metallopeptidase inhibitor 1 (TIMP1) Biomarker Activity (AID 2283062); settings: primary human foreskin fibroblasts; actives raise or lower the signal
Summary of the method: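 ELISA readout of TIMP-1 from human dermal foreskin fibroblast cultures 24 h post-dosing. Curves were fitted in both directions against DMSO baseline, with SRB total-protein staining in parallel cultures as a cytotoxicity check.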

[4] = read-out: Monokine induced gamma interferon (MIG), CXCL9 (gene 4283); experiment: BSK_hDFCGF_MIG: BioMAP Diversity Plus: hDFCGF Assay for Monokine induced gamma interferon (MIG) Biomarker Activity (AID 2283063); settings: primary human foreskin fibroblasts; actives raise or lower the signal
Summary of the method: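 Fibroblasts (human foreskin, primary) dosed, 24 h, MIG by ELISA; fit bidirectional vs DMSO.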

[5] = read-out: Matrix Metallopeptidase 1 (MMP1), MMP1 (gene 4312); experiment: BSK_hDFCGF_MMP1: BioMAP Diversity Plus: hDFCGF Assay for Matrix Metallopeptidase 1 (MMP1) Biomarker Activity (AID 2283064); settings: primary human foreskin fibroblasts; actives raise or lower the signal
Summary of the method: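 MMP1 levels quantified by ELISA 24 h after dosing human dermal fibroblast cultures, with parallel SRB total-protein staining for overt cytotoxicity. Data fitted in both directions against DMSO baseline.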

[6] = read-out: Vascular cell adhesion molecule 1 (VCAM1), VCAM1 (gene 7412); experiment: BSK_hDFCGF_VCAM1: BioMAP Diversity Plus: hDFCGF Assay for Vascular cell adhesion molecule 1 (VCAM1) Biomarker Activity (AID 2283065); settings: primary human foreskin fibroblasts; actives raise or lower the signal;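 on AC50: VCAM-1 protein level quantified by ELISA after 24 h chemical exposure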
Summary of the method: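 ELISA read-out of VCAM-1 on human skin fibroblasts, 24 h post-dose; gain or loss of signal fitted bidirectionally against DMSO baseline.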

[7] = read-out: Intercellular Adhesion Molecule 1 (ICAM1), ICAM1 (gene 3383); experiment: BSK_KF3CT_ICAM1: BioMAP Diversity Plus: KF3CT Assay for Intercellular Adhesion Molecule 1 (ICAM1) Biomarker Activity (AID 2283067); settings: primary human keratinocytes with fibroblasts; actives raise or lower the signal
Summary of the method: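 ELISA readout of ICAM-1; KF3CT human skin co-culture (keratinocytes + foreskin fibroblasts), 24 h post-dose; gain/loss fit vs DMSO baseline.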

[8] = BSK_KF3CT_SRB: Viability Assessment in the BioMAP Diversity Plus: KF3CT Assay (AID 2283069); settings: primary human keratinocytes with fibroblasts;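 further: read 24 h after compound addition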
Summary of the method: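 Cytotoxicity was gauged by SRB staining (0.1% SRB, 10% TCA fixation, 560 nm) of parallel cultures at 24 h. The cells were primary human skin keratinocytes co-cultured with fibroblasts, and activity was fitted in both directions against DMSO.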

[9] = read-out: Interleukin-1 alpha (IL1a), IL1A (gene 3552); experiment: BSK_KF3CT_IL1a: BioMAP Diversity Plus: KF3CT Assay for Interleukin-1 alpha (IL1a) Biomarker Activity (AID 2283070); settings: primary human keratinocytes with fibroblasts; actives raise or lower the signal
Summary of the method: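 IL-1a was detected by ELISA 24 h after chemical treatment of a co-culture of human skin keratinocytes and foreskin fibroblasts. Gain or loss of signal was fitted against the DMSO baseline.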

[10] = read-out: TIMP metallopeptidase inhibitor 2 (TIMP2), TIMP2 (gene 7077); experiment: BSK_KF3CT_TIMP2: BioMAP Diversity Plus: KF3CT Assay for TIMP metallopeptidase inhibitor 2 (TIMP2) Biomarker Activity (AID 2283071); settings: primary human keratinocytes with fibroblasts; actives raise or lower the signal
Summary of the method: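 TIMP-2 measured by ELISA at 24 h in human keratinocyte/fibroblast primary co-cultures exposed to chemicals. Both increases and decreases were fitted against DMSO. Parallel cultures were stained with SRB for total protein as an overt-cytotoxicity check.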

[11] = read-out: Transforming growth factor beta 1 (TGFb1), TGFB1 (gene 7040); experiment: BSK_KF3CT_TGFb1: BioMAP Diversity Plus: KF3CT Assay for Transforming growth factor beta 1 (TGFb1) Biomarker Activity (AID 2283072); settings: primary human keratinocytes with fibroblasts; actives raise or lower the signal
Summary of the method: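 ELISA quantifies TGF-b1 at 24 h post-dose in a primary human skin co-culture of keratinocytes and fibroblasts, with gain or loss judged against DMSO. Parallel SRB total-protein staining flags overt cytotoxicity.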

[12] = read-out: C-C motif chemokine 2 (Homo sapiens) (UniProt P13500); experiment: BSK_KF3CT_MCP1: BioMAP Diversity Plus: KF3CT Assay for Monocyte Chemoattractant Protein 1 (MCP1/CCL2) Biomarker Activity (AID 2283073); settings: primary human keratinocytes with fibroblasts; actives raise or lower the signal
Summary of the method: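 KF3CT skin co-culture (keratinocytes/foreskin fibroblasts), 24 h post-dose; MCP-1 by ELISA; gain/loss of signal fit bidirectionally vs DMSO baseline.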

[13] = read-out: urokinase plasminogen activator (uPA), PLAU (gene 5328); experiment: BSK_KF3CT_uPA: BioMAP Diversity Plus: KF3CT Assay for urokinase plasminogen activator (uPA) Biomarker Activity (AID 2283075); settings: primary human keratinocytes with fibroblasts; actives raise or lower the signal
Summary of the method: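 ELISA read-out of uPA 24 h after dosing human skin keratinocytes co-cultured with foreskin fibroblasts. Signal change fitted both ways relative to DMSO; sulforhodamine B on parallel cultures marks overt cytotoxicity.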

[14] = read-out: CD40, CD40 (gene 958); experiment: BSK_LPS_CD40: BioMAP Diversity Plus: LPS Assay for CD40 Biomarker Activity (AID 2283076); settings: primary human HUVEC with PBMC; actives raise or lower the signal
Summary of the method: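 ELISA readout of CD40 in HUVEC/PBMC co-culture (BSK_LPS system), 24 h post-dosing; bidirectional curve fit, DMSO baseline; parallel SRB total-protein staining for cytotoxicity.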

[15] = read-out: Interleukin-8 (IL8), CXCL8 (gene 3576); experiment: BSK_LPS_IL8: BioMAP Diversity Plus: LPS Assay for Interleukin-8 (IL8) Biomarker Activity (AID 2283078); settings: primary human HUVEC with PBMC; actives raise or lower the signal
Summary of the method: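 HUVEC + PBMC co-culture, LPS-activated; test chemicals dosed, IL-8 read by ELISA at 24 h. Bidirectional curve fit vs DMSO baseline (gain or loss of signal).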

[16] = read-out: Matrix Metallopeptidase 9 (MMP9), MMP9 (gene 4318); experiment: BSK_KF3CT_MMP9: BioMAP Diversity Plus: KF3CT Assay for Matrix Metallopeptidase 9 (MMP9) Biomarker Activity (AID 2283074); settings: primary human keratinocytes with fibroblasts; actives raise or lower the signal
Summary of the method: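 MMP-9 quantified by ELISA after 24 h chemical treatment of primary human skin keratinocyte/fibroblast co-cultures; gain or loss fitted against DMSO, with parallel SRB staining (0.1% SRB, 560 nm) for overt cytotoxicity.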

[17] = read-out: E-selectin (Homo sapiens) (UniProt P16581); experiment: BSK_LPS_Eselectin: BioMAP Diversity Plus: LPS Assay for Eselectin Biomarker Activity (AID 2283077); settings: primary human HUVEC with PBMC; actives raise or lower the signal
Summary of the method: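 ELISA readout of E-selectin, 24 h post-dose, HUVEC + PBMC co-culture (LPS system). Gain or loss of signal vs DMSO baseline, bidirectional fit.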

[18] = read-out: Plasminogen activator inhibitor-1 (PAI1), SERPINE1 (gene 5054); experiment: BSK_hDFCGF_PAI1: BioMAP Diversity Plus: hDFCGF Assay for Plasminogen activator inhibitor-1 (PAI1) Biomarker Activity (AID 2283066); settings: primary human foreskin fibroblasts; actives raise or lower the signal
Summary of the method: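 PAI-1 levels in human dermal foreskin fibroblasts were quantified by ELISA 24 h after dosing, with gain or loss analysed against DMSO. Overt cytotoxicity was checked by sulforhodamine B total-protein staining in parallel cultures.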

[19] = read-out: Interferon-gamma inducible Protein 10 (IP10), CXCL10 (gene 3627); experiment: BSK_KF3CT_IP10: BioMAP Diversity Plus: KF3CT Assay for Interferon-gamma inducible Protein 10 (IP10) Biomarker Activity (AID 2283068); settings: primary human keratinocytes with fibroblasts; actives raise or lower the signal
Summary of the method: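 Signal is secreted/surface IP-10 by ELISA in a human primary skin co-culture of keratinocytes and foreskin fibroblasts, taken 24 h post-dosing; DMSO served as negative control.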

Measured: AC50

Sequence of E-selectin (Homo sapiens) (P16581 whole entry, looked up): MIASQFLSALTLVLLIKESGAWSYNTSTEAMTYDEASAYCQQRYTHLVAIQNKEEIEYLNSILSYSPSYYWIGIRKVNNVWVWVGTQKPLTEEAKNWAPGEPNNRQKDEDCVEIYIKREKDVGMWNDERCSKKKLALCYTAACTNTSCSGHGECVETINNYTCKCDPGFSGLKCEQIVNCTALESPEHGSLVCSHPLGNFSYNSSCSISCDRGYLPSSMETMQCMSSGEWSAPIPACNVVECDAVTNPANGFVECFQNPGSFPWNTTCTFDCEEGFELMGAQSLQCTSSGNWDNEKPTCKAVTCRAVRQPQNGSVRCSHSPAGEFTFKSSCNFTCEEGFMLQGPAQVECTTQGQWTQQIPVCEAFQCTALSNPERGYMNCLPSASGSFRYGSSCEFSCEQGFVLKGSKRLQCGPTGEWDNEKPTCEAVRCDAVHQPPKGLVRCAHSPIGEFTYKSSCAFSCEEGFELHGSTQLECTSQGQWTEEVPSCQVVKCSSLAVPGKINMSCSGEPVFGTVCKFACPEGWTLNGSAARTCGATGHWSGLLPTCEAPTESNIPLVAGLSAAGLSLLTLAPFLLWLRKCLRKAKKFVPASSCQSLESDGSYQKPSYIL

CCOP(=S)(OCC)SCSc1ccc(Cl)cc1
active: [1] 14.4 µM | [6] 3.97 µM | [9] 3.12 µM | [10] 0.533 µM | [11] 0.0592 µM | [13] 0.0705 µM | [14] 20 µM
not listed: [16] | [17] | [18] | [19]
inactive: all other assays above

ClC(Cl)c1ccccc1
not listed: [18] | [19]
inactive: all other assays above

Nc1cc2c3c(c1)C(c1ccccc1)=N[C@@H](NC(=O)c1cccnc1)C(=O)N3CC2
not listed: [7] | [16] | [18] | [19]
inactive: all other assays above

CCNc1nc(Cl)nc(NC(C)(C)C)n1
not listed: [7] | [16] | [17]
inactive: all other assays above
